Measurements taken from the supplement of paper PMC6555819.

Tests used:
Test in all cases: PBM binding z-score (relative to random genomic background probes); higher = stronger binding; sequences stand for … in GC…GCGATTGACAGCGTAGAATGAAGG
[1] = system: RARb homodimer (NR concentration 270 nM)
How it was run: (§1)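 Scanned fluorescence from custom Agilent 4×180K protein-binding microarrays was regression-normalized. Binding z-scores use random background probes as reference. Ligand-free nuclear receptor dimers were incubated on the arrays for 1 h and detected with antibodies against each partner (one per run).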

[2] = system: RARg:RXRa (NR concentration 270 nM, RXRa partner concentration 90 nM)
How it was run: as §1

[3] = system: RARg homodimer (NR concentration 270 nM)
How it was run: as §1

[4] = system: RXRa DBDmut IVT, anti-RXR (DBD mutation: RXRa K156A/R161A, NR concentration 90 nM)
How it was run: as §1

[5] = system: RXRa homodimer (NR concentration 180 nM)
How it was run: as §1

[6] = system: THRa:RXRa (NR concentration 90 nM, RXRa partner concentration 90 nM)
How it was run: as §1

[7] = system: THRa homodimer (NR concentration 90 nM)
How it was run: as §1

[8] = system: VDR homodimer (NR concentration 270 nM)
How it was run: as §1

| Sequence | PBM binding z-score [1] | PBM binding z-score [2] | PBM binding z-score [3] | PBM binding z-score [4] | PBM binding z-score [5] | PBM binding z-score [6] | PBM binding z-score [7] | PBM binding z-score [8] |
| --- | --- | --- | --- | --- | --- | --- | --- | --- |
| ACTAGCAGGCCAAGGGTCACTAAAGATTAGTCCG | 3.83 | 4.08 | 3.84 | 0.469 | 4.13 | 2.31 | 0.0838 | 1.07 |
| ACTAGCAGGCCAAGTTTGGGTCACTGAAACAAAG | 2.33 | 2.54 | 2.01 | -0.119 | 0.982 | 2.71 | 1.29 | 0.416 |
| CCTACTGGGACAAAAAGGTCATTGATGCCGATAA | 4.37 | 4.68 | 4.48 | 1.21 | 5.22 | 3.31 | 0.878 | 3.69 |
| TAGCTTAGGTCATGGGCCAGTATACCACGCGAAC | 3.13 | 4.31 | 4.67 | 0.975 | 3.74 | 3.68 | 2.42 | 0.172 |
| AGAATGAGGCTATTAAGATCAGGGAATTGCGGTC | -0.0206 | -0.0314 | 0.143 | 0.0802 | 0.257 | 0.48 | -0.292 | -0.448 |
| AGTCAAAGTTCATCTACGTAACGTAAGATATGCT | 3.64 | 5.4 | 6 | 4.59 | 4.55 | 1.88 | -0.445 | 4.34 |
| CGTCCAATGTCAAGGTCAGTGAAAGAGACTCGAA | 3.45 | 3.38 | 4.06 | 1.1 | 2.22 | 2.91 | 2.18 | 1.57 |
| CCTACTGGGCCATTCAGAGGTCATTAATCATATG | 3.81 | 4.21 | 2.91 | 0.793 | 3.48 | 3.13 | 1.35 | 3.11 |
| AGAACGAGGGCGATGAGTTGATAGCACGGGTGGC | -0.239 | -0.0988 | 0.302 | 1.06 | 0.298 | -0.0851 | -0.71 | 2.17 |
| CCGACTGCGGCAAAGGTTACCATACTCAGTACGA | 2.07 | 1.43 | 1.07 | 0.531 | 2.46 | 1.33 | 0.0326 | 0.183 |
| TCTTGTAGATCAACTGGAGGTTAAGAAAGATCGA | 0.645 | 1.23 | 0.313 | 0.336 | 0.971 | 1.1 | -0.207 | -0.0194 |
| CATACAGGGTCACCTAGGCCAGAGTAGGGACGGC | 3.71 | 5.53 | 5.52 | 2.15 | 6.27 | 3.65 | 1.57 | 2.32 |
| ACTATTAGTTGTGACGAGGGCAACCGATAGGTTG | 1.21 | 0.579 | 0.719 | 0.601 | 0.491 | 1.32 | 0.209 | 0.862 |
| CCGACTGGGGTAAGGTTACCATAACGCACAGCCA | 1.12 | 0.907 | 0.859 | -0.0386 | 1.55 | 2.36 | 1.47 | 0.414 |
| AGTCAAAGTTCCGGACGAGGTAACGTAAAGCACG | 0.173 | 0.181 | 0.277 | -0.303 | 0.201 | 1.62 | 0.886 | -0.0573 |
| CAAACTAGGTGACGAAAGGTCAAAGTCGAATGAC | 4.9 | 6.2 | 6.26 | 1.41 | 7.46 | 4.22 | 1.33 | 2.22 |
| ACAGACAGATGATGAAGGTAACTCAGGCTATCAT | 0.176 | 0.199 | 0.513 | -0.152 | 0.225 | 0.742 | 0.192 | 0.335 |
| TCTATTAGTTGATTAGGGCAACGGAAACAGCGGA | 0.377 | 0.729 | 0.882 | 0.972 | 0.448 | 0.578 | 0.239 | 0.264 |
| CCTAGCAGGCCAGGGTCACTCCAGCATTTCGCTT | 2.7 | 2.61 | 2.18 | 0.578 | 2.86 | 2.61 | 1.02 | 1.64 |
| TCTCGGAGGACACGAAGGTAAGAGCTTTCCAGAG | 0.164 | 0.396 | 1.27 | 0.371 | -0.0884 | 1.18 | 0.0809 | -0.641 |
| TCTGCTAGGTCGACGATGGTCAGCTAATCTGCTA | 0.457 | 0.664 | 0.829 | 0.128 | 0.321 | 0.669 | -0.884 | -0.845 |
| GATCCAGGGTCAAGGCCAGAGTACGCGTATTGAT | 3.61 | 5.58 | 5.08 | 2.45 | 6.11 | 3.65 | 1.11 | 2.04 |
| TAGCCTAGGTAATTCAGGGGCCAGTATAGAAAGC | 0.306 | 0.386 | -0.0521 | -0.687 | -0.137 | 0.54 | -0.13 | -0.354 |
| CGTCCAAGGTCAAAGATCAGTGAAGAGATGACGG | 3.86 | 6.12 | 6.48 | 3.73 | 6.79 | 3.85 | 1.87 | 2.6 |
| GCTGCTAGGTCAACTGATGTTCAGCTAAAGCTCG | 3.45 | 4.37 | 5.51 | 1.81 | 2.95 | 2.89 | 1.02 | 0.0528 |
| CGAACGAGGGCATGCGTTGATAGCAAATGCCGAT | 0.766 | 1.03 | 1.55 | 2.39 | 0.91 | 0.988 | -0.0968 | 1.21 |
| CCAGACAGGTGCGAAGGTAACTCAGCCTCGATTA | -0.418 | -0.29 | -0.243 | 0.384 | -0.121 | -0.305 | -0.159 | -0.453 |
| CGTCAAAGTTCAGCTAAGGTAACGTAAAGCACGC | 3.8 | 4.28 | 5.29 | 3.46 | 3.15 | 5.46 | 2.11 | 1.84 |
| CCTAGTTGGTCAAGGTCACACAAGCTATAGGTAC | 4.53 | 4.81 | 4.89 | 2.26 | 4.88 | 4.19 | 3.83 | 3.72 |
